In PubChem BioAssay (NCATS):
Inconclusive results are not listed. A call without a number means that no potency is given here. Active and inactive are the calls of the source. The call rests on the fitted dose curve; in most records, active means well fitted inhibition curve with a large enough effect; inconclusive means small, poorly fitted or top-dose-only effect; inactive means no such curve, though single readings can be large or run the other way.

Biological target: Nuclear receptor subfamily 1 group I member 3 (Homo sapiens) (UniProt Q14994)
Sequence (Q14994 whole entry, looked up): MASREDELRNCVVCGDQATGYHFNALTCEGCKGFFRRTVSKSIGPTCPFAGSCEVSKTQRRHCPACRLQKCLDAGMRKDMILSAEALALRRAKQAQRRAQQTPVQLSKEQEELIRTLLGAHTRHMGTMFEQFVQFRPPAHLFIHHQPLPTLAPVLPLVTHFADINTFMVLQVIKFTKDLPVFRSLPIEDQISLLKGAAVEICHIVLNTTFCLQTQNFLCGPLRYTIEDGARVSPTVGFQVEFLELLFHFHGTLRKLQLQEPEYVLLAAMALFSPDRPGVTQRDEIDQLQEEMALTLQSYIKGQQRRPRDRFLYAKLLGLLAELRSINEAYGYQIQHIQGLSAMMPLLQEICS
Experiment: qHTS for Constitutive Androstane Receptor (CAR) Antagonist screened against the NCATS CANVASS Library (AID 1347372)
Conditions: HepG2-hCAR-CYP2B6 luciferase, CITCO-stimulated antagonist mode; series mostly up to 46.1 µM
Method in brief: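 HepG2-CYP2B6-hCAR double-stable cells plated, 4hr attach; cpd pin-transferred; CITCO 50 nM final; 24hr 37C/5% CO2; CellTiter-Fluor 1hr (fluorescence), then ONE-Glo luminescence.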
Potency means the concentration at half of the fitted maximal effect.

Row | Structure (SMILES) | Potency
1 | C[C@H]1C=C[C@H]2CCCC[C@@H]2[C@H]1C(=O)[C@H]1CC2=C(C(=O)O)CCN2C1=O | inactive
2 | C/C(=C\[C@H](C)C(=O)/C=C/CC1CC(=O)NC(=O)C1)[C@@H]1OC(=O)/C=C/CC/C=C/C[C@@H](O)[C@@H]1C | 18.6 µM (active)
3 | CC(C)[C@]12CC[C@@]3(C)[C@H](C)CC[C@H](O)[C@@]3(CC1)c1cc3c(cc12)[nH]c1ccccc13 | inactive
4 | CC(C)=CCC[C@]12c3cc4c(cc3CC[C@@]1(C)[C@H](C)CC[C@@H]2O)[nH]c1ccccc14 | inactive
5 | Oc1ccc(C2Oc3cc(O)c4c(c3[C@@H]2c2cc(O)cc(O)c2)[C@H]2C(c3ccc(O)cc3)c3c(O)cc5c(c3[C@H]2C4c2ccc(O)cc2)[C@H](c2cc(O)cc(O)c2)C(c2ccc(O)cc2)O5)cc1 (stereo partly specified) | inactive
6 | COc1cc(O)c(C(=O)[C@@H]2[C@H](CC=C(C)C)C(C)=CC[C@H]2c2ccccc2)c(O)c1 | 33.1 µM (active)
7 | C=C(C)CC[C@H](Cc1c(O)cc(O)c2c1O[C@H](c1ccc(O)cc1)CC2=O)C(=C)C | inactive
8 | COc1cc(/C=C/C(=O)OC[C@@H](Cc2ccc(O)c(OC)c2)[C@@H](COC(=O)/C=C/c2ccc(O)c(OC)c2)Cc2ccc(O)c(OC)c2)ccc1O | inactive
9 | C=CC(CCCCC)C1C(=O)NC(=O)C1C(=O)C1C2C(C)CC(C(=O)O)CC2CC1(O)C(=O)/C=C/C (stereo unspecified) | inactive
10 | C[C@]12CCC[C@](C)(C(=O)O)[C@@H]1CC[C@@]1(C)c3cocc3CC[C@H]21 | inactive
11 | COc1c(O)cc2c(c1O)C(=O)c1c(coc1C)C2=O | inactive
